The list is not random: actives were taken first. Their share in the collection is about 5.4%.
Exocytosis inh = blocks lytic granule exocytosis; TALL-104 LAMP-1 surface exposure, flow cytometry; cells stimulated with thapsigargin and PMA; inhibition, % at 10 µM; 0.66% of 360,000 active; AID 651702;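 active = inhibition above about 55%, limit read from the data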
ALR H2O2 inh = blocks human ALR sulfhydryl oxidase activity; P55789; purified ALR, DTT oxidation, H2O2 HRP-luminol luminescence; inhibition, % (test concentration not listed); 3.8% of 290,000 active; AID 485317;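 active = mean replicate inhibition above about 79%, with every replicate also reaching it, limit read from the data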
Target sequence (P55789 whole entry, looked up): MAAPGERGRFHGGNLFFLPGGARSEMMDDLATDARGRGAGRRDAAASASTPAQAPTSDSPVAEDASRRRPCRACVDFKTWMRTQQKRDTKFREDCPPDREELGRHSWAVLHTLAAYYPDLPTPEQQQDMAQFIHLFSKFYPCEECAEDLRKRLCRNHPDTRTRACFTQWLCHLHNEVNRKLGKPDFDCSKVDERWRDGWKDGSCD
GASC-1 inh = inhibitors of human GASC-1 (JMJD2C) demethylase; Q9H3R0; GST-JMJD2C(1-420) H3K9me3 demethylation, DELFIA europium; inhibition, % at 2.35 µM; 0.069% of 330,000 active; AID 2099;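 active = more than half of a compound's replicate wells show inhibition beyond 50%, single wells judged on their own value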;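 also: signal counts dimethyl H3K9 product captured on neutravidin plate; 0% = median of DMSO wells and 100% = 0.3 times that DMSO median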
Target sequence (Q9H3R0 1-420 limits assumed): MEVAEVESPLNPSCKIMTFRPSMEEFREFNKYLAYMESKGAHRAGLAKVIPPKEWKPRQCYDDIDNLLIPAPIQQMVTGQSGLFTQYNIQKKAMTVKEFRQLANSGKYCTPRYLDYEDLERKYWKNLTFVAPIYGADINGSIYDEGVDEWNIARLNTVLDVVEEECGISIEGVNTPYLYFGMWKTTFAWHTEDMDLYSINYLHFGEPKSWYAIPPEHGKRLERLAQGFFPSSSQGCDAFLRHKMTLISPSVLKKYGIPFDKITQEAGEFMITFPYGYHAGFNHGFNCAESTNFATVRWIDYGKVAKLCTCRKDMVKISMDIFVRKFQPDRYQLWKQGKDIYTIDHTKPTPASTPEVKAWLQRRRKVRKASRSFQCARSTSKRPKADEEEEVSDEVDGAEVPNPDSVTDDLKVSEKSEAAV
SMARCA2 activ = SMARCA2 function activation, primary screen. MG213 cells, MMTV-luciferase reporter, dexamethasone, overnight. activation, % at 9.1 µM. 1% of 370,000 active. AID 652017; in the data active = activation above about 7.8%;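 also: 0% = vehicle wells and 100% = reference activator wells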
beta cell repl = inducers of beta-cell replication in MIN6 cells; MIN6 cells proliferation, ATPlite luminescence, 48 h; cells starved in 0.2% serum; 100% = growth in 10% serum; proliferation, % at 10 µM; 0.29% of 330,000 active; AID 2380;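 active = compounds whose signal lies at least 3.5 SD above the mean of all wells on their plate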;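 also: 0% = DMSO-treated cells in low-serum medium and 100% = 10% serum control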
M18AAP inhibitor = blocks P. falciparum M18 aspartyl aminopeptidase | inhibition, % at 7.35 µM | recombinant PfM18AAP, H-Glu-NHMec fluorogenic cleavage | 1.2% of 290,000 active | AID 1822;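 active = inhibition above the campaign mean inhibition over all tested compounds plus 3 SD, cut at about 28% in these data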;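 also: 0% = plate median of test compound wells and 100% = 2 mM ZnCl2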
Starred values were filed as active, the others as inactive; ! = a repeat was not active.

What do the screens show for `C=CCCC1CN(CC=C)S(=O)(=O)c2c(F)cccc2O1` (configuration not stated)?
SMARCA2 activ: -2

How did O=C(Nc1ncc([N+](=O)[O-])s1)c1ccccc1Br do in these assays?
Exocytosis inh: -7; ALR H2O2 inh: 97*; GASC-1 inh: -10; SMARCA2 activ: 0; beta cell repl: -3; M18AAP inhibitor: 0

How did Cn1c(N)c(-c2nc3cccnc3n2C)sc1=S do in these assays?
Exocytosis inh: 0; ALR H2O2 inh: 92*; GASC-1 inh: -13; SMARCA2 activ: -3; beta cell repl: -3; M18AAP inhibitor: 4

What do the screens show for `Nc1ccccc1Nc1c(F)c(F)nc(F)c1Cl`?
Exocytosis inh: -7; ALR H2O2 inh: 98*; GASC-1 inh: -3; SMARCA2 activ: -4; beta cell repl: -1; M18AAP inhibitor: -4

What do the screens show for `COc1cc(/C=C2\SC(=S)N(NS(=O)(=O)c3ccccc3)C2=O)cc(OC)c1OC`?
Exocytosis inh: -2; GASC-1 inh: 5; SMARCA2 activ: -3; beta cell repl: -3; M18AAP inhibitor: 9

Results for COc1cccc(N2C(=O)CC(N3CCc4ccccc43)C2=O)c1 (configuration not stated) ?
Exocytosis inh: 4; ALR H2O2 inh: 90*; GASC-1 inh: 3; SMARCA2 activ: -3; beta cell repl: -1; M18AAP inhibitor: -2

What do the screens show for `N#CC1=C2SCN(c3ccccc3)CN2C(=O)CC1c1ccccc1Cl` (configuration not stated)?
Exocytosis inh: -3; ALR H2O2 inh: -9; GASC-1 inh: -3; SMARCA2 activ: 2; beta cell repl: -3; M18AAP inhibitor: 21

How did COc1cccc(CNc2nc3ccccc3n2CCN2CCCCC2)c1 do in these assays?
Exocytosis inh: 1; ALR H2O2 inh: 99*; GASC-1 inh: -2; SMARCA2 activ: -2; beta cell repl: -4; M18AAP inhibitor: 8

Results for CCCN1CCCCC(NC(=O)c2ccccc2OC)C1=O (configuration not stated) ?
SMARCA2 activ: 0

What do the screens show for `Cc1cccc(/C=N/n2c(-c3ccccc3)n[nH]c2=S)c1O`?
Exocytosis inh: -5; ALR H2O2 inh: 91*; GASC-1 inh: -2; SMARCA2 activ: 3; beta cell repl: -3; M18AAP inhibitor: 10

Results for Cc1cc(C)c2c(N)c(C(=O)NN)sc2n1 ?
Exocytosis inh: 0; ALR H2O2 inh: 1; GASC-1 inh: 11; SMARCA2 activ: -2; beta cell repl: 1; M18AAP inhibitor: 11

How did CCc1noc(C)c1C(=O)Nc1cc(Cl)ccc1N1CCCC1 do in these assays?
Exocytosis inh: -3; ALR H2O2 inh: 99*; GASC-1 inh: 5; SMARCA2 activ: -3; beta cell repl: 4

How did O[C@H](COc1ccc(Cl)cc1)CN1CCC(C(O)(c2ccccc2)c2ccccc2)CC1 do in these assays?
SMARCA2 activ: -5

What do the screens show for `CC(=O)N/C(=C\c1ccccc1)C(=O)Nc1ccc(O)cc1`?
Exocytosis inh: -20; ALR H2O2 inh: 99*; GASC-1 inh: -1; SMARCA2 activ: 2; beta cell repl: -1; M18AAP inhibitor: 8

How did O=C(CNC(=O)c1cccc(Br)c1)N/N=C/c1ccc2c(c1)OCO2 do in these assays?
Exocytosis inh: 30; GASC-1 inh: -7; SMARCA2 activ: 2; beta cell repl: 1; M18AAP inhibitor: -7

How did O=[N+]([O-])c1cc(/C=N\Nc2ccccn2)ccc1Cl do in these assays?
Exocytosis inh: -10; ALR H2O2 inh: -4; GASC-1 inh: -1; SMARCA2 activ: 3; beta cell repl: 1; M18AAP inhibitor: -10

Results for O=C(CN(CCc1ccccc1)S(=O)(=O)c1ccccc1)N1CCOCC1 ?
SMARCA2 activ: -5

What do the screens show for `S=c1[nH]nc(-c2ccc(Cl)cc2)n1/N=C/c1ccco1`?
Exocytosis inh: -9; ALR H2O2 inh: 16; GASC-1 inh: -6; SMARCA2 activ: 0; beta cell repl: -2; M18AAP inhibitor: 13

How did NC(=S)Nc1ccc(Cl)cc1Cl do in these assays?
Exocytosis inh: -1; ALR H2O2 inh: -12; GASC-1 inh: 44; SMARCA2 activ: -4; beta cell repl: 2; M18AAP inhibitor: 2

Results for O=C(c1ccco1)N1CCN=C1SCc1ccccc1Cl ?
Exocytosis inh: -7; ALR H2O2 inh: 99*; GASC-1 inh: 14; SMARCA2 activ: 2; beta cell repl: 0; M18AAP inhibitor: -4

Results for CC(=O)Nc1ccc(NC(=O)c2c(C)noc2C)cc1 ?
Exocytosis inh: 0; ALR H2O2 inh: 1; GASC-1 inh: -4; SMARCA2 activ: -2; beta cell repl: -1; M18AAP inhibitor: -6

What do the screens show for `O=S(=O)(NCC(c1cccnc1)N1CCN(c2ccccc2)CC1)c1cccs1` (configuration not stated)?
Exocytosis inh: 2; ALR H2O2 inh: 98*; GASC-1 inh: 19; SMARCA2 activ: 0; beta cell repl: -1; M18AAP inhibitor: -11

Results for S=C(NCc1ccccc1)NCc1ccc(CNC(=S)NCc2ccccc2)cc1 ?
Exocytosis inh: 4; ALR H2O2 inh: -4; GASC-1 inh: 4; SMARCA2 activ: -4; beta cell repl: -4; M18AAP inhibitor: -3

Results for C=CCN(C(=O)[C@@H](CCCC)[C@@H](O)c1ccc2ccccc2c1)c1ccccc1 ?
SMARCA2 activ: -2

How did C/C(=N\NC(=O)c1ccc(O)cc1)c1ccc(N2CCOCC2)cc1 do in these assays?
Exocytosis inh: 4; ALR H2O2 inh: 42; GASC-1 inh: -3; SMARCA2 activ: 8; beta cell repl: -1; M18AAP inhibitor: 1

Results for CCc1nnc(NC(=S)Nc2ccccc2)s1 ?
Exocytosis inh: 6; ALR H2O2 inh: -3; GASC-1 inh: -8; SMARCA2 activ: 7.8*; beta cell repl: -3; M18AAP inhibitor: 2

What do the screens show for `CC(=O)Nc1cccc(NC(=O)CSc2ncc(C(=O)Nc3ccc(F)cc3)c(=O)n2C)c1`?
Exocytosis inh: -5; ALR H2O2 inh: 99*; GASC-1 inh: -6; SMARCA2 activ: -1; beta cell repl: -2

Results for CCCc1cc2c(OC)ccc(O)c2c(=O)n1C ?
SMARCA2 activ: -4

What do the screens show for `CCOC(=O)c1c(NC(=O)COc2ccccc2C#N)sc2c1CC(C)(C)NC2(C)C`?
Exocytosis inh: 57*; ALR H2O2 inh: -15; GASC-1 inh: 10; SMARCA2 activ: 1; beta cell repl: -7; M18AAP inhibitor: 5

What do the screens show for `O=c1nccc(N/N=C/c2cccc(O)c2)[nH]1`?
Exocytosis inh: -6; ALR H2O2 inh: 52; GASC-1 inh: 2; SMARCA2 activ: 4; beta cell repl: 0; M18AAP inhibitor: 2

Results for O=C(C1CCC(=O)N1Cc1ccccc1Cl)N1CCN(c2ccc(F)cc2)CC1 (configuration not stated) ?
Exocytosis inh: -3; ALR H2O2 inh: 97*; GASC-1 inh: -1; SMARCA2 activ: -1; beta cell repl: 1; M18AAP inhibitor: 2

Results for Nc1ccccc1Nc1cc(-c2cccc(Cl)c2)nn1-c1ccccc1 ?
Exocytosis inh: 4; ALR H2O2 inh: 1; GASC-1 inh: -6; SMARCA2 activ: -3; beta cell repl: 0; M18AAP inhibitor: 6

How did COc1cc(C=C(C(C)=O)C(C)=O)ccc1O do in these assays?
Exocytosis inh: 1; ALR H2O2 inh: 98*; GASC-1 inh: 3; SMARCA2 activ: 0; beta cell repl: -1; M18AAP inhibitor: 20
